In PMC11006913:
Positions count from the first letter of the chain named.

What was measured:
Assay in all cases: PBM; 200 nM protein, PBS
Details in all cases: dsDNA, one strand shown
[1] = biological target: CRX (Homo sapiens, UniProt O43186 26-111)
[2] = biological target: CRX (Homo sapiens, UniProt O43186 26-111, E42D)
[3] = biological target: CRX (Homo sapiens, UniProt O43186 26-111, R41L)
[4] = biological target: PITX2 (Homo sapiens, UniProt Q99697 72-157)
[5] = biological target: NKX2-5 (Homo sapiens, UniProt P52952 125-210)
Chain of NKX2-5 (P52952 125-210): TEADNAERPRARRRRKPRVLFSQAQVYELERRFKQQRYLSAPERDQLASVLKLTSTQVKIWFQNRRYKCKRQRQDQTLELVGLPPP

[6] = biological target: T1, NKX2-4 (Homo sapiens, UniProt Q9H2Z4 175-261, P217L)
T1 sequence: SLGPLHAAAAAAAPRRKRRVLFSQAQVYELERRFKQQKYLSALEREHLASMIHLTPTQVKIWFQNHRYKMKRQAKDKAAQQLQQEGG

[7] = biological target: HOXB9 (Homo sapiens, UniProt P17482 171-250, T197M)
Chain of HOXB9 (Homo sapiens, UniProt P17482 171-250, T197M) (P17482 171-250 T197M): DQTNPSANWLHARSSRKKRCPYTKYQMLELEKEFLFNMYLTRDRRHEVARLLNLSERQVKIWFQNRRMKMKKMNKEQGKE

[8] = biological target: T2, NKX2-4 (Homo sapiens, UniProt Q9H2Z4 175-261, T231S)
T2 sequence: T1 sequence with L43P, T57S

[9] = biological target: T3, NKX2-4 (Homo sapiens, UniProt Q9H2Z4 175-261)
T3 sequence: T1 sequence with L43P

[10] = biological target: HOXB9 (Homo sapiens, UniProt P17482 171-250)
Chain of HOXB9 (Homo sapiens, UniProt P17482 171-250) (P17482 171-250): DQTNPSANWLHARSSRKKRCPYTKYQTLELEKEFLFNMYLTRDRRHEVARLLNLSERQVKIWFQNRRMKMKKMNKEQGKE

[11] = biological target: T4, NKX2-4 (Homo sapiens, UniProt Q9H2Z4 175-261, R246Q)
T4 sequence: T1 sequence with L43P, R72Q

[12] = biological target: HOXB9 (Homo sapiens, UniProt P17482 171-250, R186Q)
Chain of HOXB9 (Homo sapiens, UniProt P17482 171-250, R186Q) (P17482 171-250 R186Q): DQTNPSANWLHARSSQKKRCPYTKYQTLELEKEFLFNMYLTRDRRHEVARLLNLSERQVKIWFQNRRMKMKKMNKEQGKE

[13] = biological target: T5, VENTX (Homo sapiens, UniProt O95231 78-163, R121Q)
T5 sequence: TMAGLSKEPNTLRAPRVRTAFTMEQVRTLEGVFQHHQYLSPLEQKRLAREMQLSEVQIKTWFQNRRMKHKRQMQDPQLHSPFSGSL

[14] = biological target: T6, VENTX (Homo sapiens, UniProt O95231 78-163)
T6 sequence: T5 sequence with Q44R

[15] = biological target: T7, VENTX (Homo sapiens, UniProt O95231 78-163, Y115F)
T7 sequence: T5 sequence with Y38F, Q44R

[16] = biological target: HOXA4 (Homo sapiens, UniProt Q00056 201-287, W262R)
Chain of HOXA4 (Homo sapiens, UniProt Q00056 201-287, W262R) (Q00056 201-287 W262R): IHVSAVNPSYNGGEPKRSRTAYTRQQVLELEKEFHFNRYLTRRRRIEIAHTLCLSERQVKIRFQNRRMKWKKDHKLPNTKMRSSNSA

[17] = biological target: HOXA4 (Homo sapiens, UniProt Q00056 201-287, R217L)
Chain of HOXA4 (Homo sapiens, UniProt Q00056 201-287, R217L) (Q00056 201-287 R217L): as the sequence (Q00056 201-287 W262R) above, with R17L, R62W counted along it

[18] = biological target: HOXA4 (Homo sapiens, UniProt Q00056 201-287)
Chain of HOXA4 (Homo sapiens, UniProt Q00056 201-287) (Q00056 201-287): as the sequence (Q00056 201-287 W262R) above, with R62W counted along it

[19] = biological target: HOXA4 (Homo sapiens, UniProt Q00056 201-287, W262F)
Chain of HOXA4 (Homo sapiens, UniProt Q00056 201-287, W262F) (Q00056 201-287 W262F): as the sequence (Q00056 201-287 W262R) above, with R62F counted along it

Chain of CRX (Homo sapiens, UniProt O43186 26-111, R41L) (O43186 26-111 R41L): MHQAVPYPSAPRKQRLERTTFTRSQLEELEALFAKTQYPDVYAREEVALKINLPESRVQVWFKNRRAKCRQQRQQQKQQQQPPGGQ
Chain of CRX (Homo sapiens, UniProt O43186 26-111, E42D) (O43186 26-111 E42D): as the sequence (O43186 26-111 R41L) above, with L16R, E17D counted along it
Chain of CRX (Homo sapiens, UniProt O43186 26-111) (O43186 26-111): as the sequence (O43186 26-111 R41L) above, with L16R counted along it

Which binding signal [1] does the source give for GATTATAA here?
Its binding signal is 12.7 upbm affinity estimate (log intensity, higher = more binding, comparable within an allelic series).

What about the binding signal [2] of the same sequence?
The binding signal was 12.6 upbm affinity estimate (log intensity, higher = more binding, comparable within an allelic series).

And the binding signal [3]?
The binding signal was 12.6 upbm affinity estimate (log intensity, higher = more binding, comparable within an allelic series).

Which results are given for CTTGCTAC?
binding signal [1]: 8.21 upbm affinity estimate (log intensity, higher = more binding, comparable within an allelic series); binding signal [2]: 8.34 upbm affinity estimate (log intensity, higher = more binding, comparable within an allelic series); binding signal [3]: 8.28 upbm affinity estimate (log intensity, higher = more binding, comparable within an allelic series)

With AGATTATA as the sequence, how does the binding signal [1] read?
The binding signal was 12.9 upbm affinity estimate (log intensity, higher = more binding, comparable within an allelic series).

What about the binding signal [2] of the same sequence?
The binding signal was 12.8 upbm affinity estimate (log intensity, higher = more binding, comparable within an allelic series).

And the binding signal [3]?
Its binding signal is 12.8 upbm affinity estimate (log intensity, higher = more binding, comparable within an allelic series).

How did the binding signal [1] turn out when AGATTAAC was run?
The binding signal was 12.9 upbm affinity estimate (log intensity, higher = more binding, comparable within an allelic series).

What about the binding signal [4] of the same sequence?
Its binding signal is 12.7 upbm affinity estimate (log intensity, higher = more binding, comparable within an allelic series).

What about the binding signal [3] of the same sequence?
Its binding signal is 12.6 upbm affinity estimate (log intensity, higher = more binding, comparable within an allelic series).

For GGTGCTTA, which binding signal [1] is on record?
Its binding signal is 11 upbm affinity estimate (log intensity, higher = more binding, comparable within an allelic series).

And the binding signal [2]?
The binding signal was 10.9 upbm affinity estimate (log intensity, higher = more binding, comparable within an allelic series).

What about the binding signal [3] of the same sequence?
The binding signal was 10.4 upbm affinity estimate (log intensity, higher = more binding, comparable within an allelic series).

What about the binding signal [5] of the same sequence?
The binding signal was 10.4 upbm affinity estimate (log intensity, higher = more binding, comparable within an allelic series).

Which binding signal [1] does the source give for GAACGTTC here?
Its binding signal is 8.02 upbm affinity estimate (log intensity, higher = more binding, comparable within an allelic series).

And the binding signal [2]?
Its binding signal is 7.99 upbm affinity estimate (log intensity, higher = more binding, comparable within an allelic series).

And the binding signal [3]?
The binding signal was 8.07 upbm affinity estimate (log intensity, higher = more binding, comparable within an allelic series).

With TAATCCAA as the sequence, how does the binding signal [1] read?
The binding signal was 13 upbm affinity estimate (log intensity, higher = more binding, comparable within an allelic series).

What about the binding signal [2] of the same sequence?
Its binding signal is 13 upbm affinity estimate (log intensity, higher = more binding, comparable within an allelic series).

And the binding signal [3]?
Its binding signal is 12.8 upbm affinity estimate (log intensity, higher = more binding, comparable within an allelic series).

Which results are given for CGAGTGCG?
binding signal [1]: 8.19 upbm affinity estimate (log intensity, higher = more binding, comparable within an allelic series); binding signal [2]: 8.15 upbm affinity estimate (log intensity, higher = more binding, comparable within an allelic series); binding signal [3]: 8.17 upbm affinity estimate (log intensity, higher = more binding, comparable within an allelic series)

For AATCCAAC, which binding signal [1] is on record?
Its binding signal is 10.9 upbm affinity estimate (log intensity, higher = more binding, comparable within an allelic series).

What about the binding signal [2] of the same sequence?
The binding signal was 10.8 upbm affinity estimate (log intensity, higher = more binding, comparable within an allelic series).

And the binding signal [3]?
Its binding signal is 10.7 upbm affinity estimate (log intensity, higher = more binding, comparable within an allelic series).

How did the binding signal [6] turn out when CTGGGGGC was run?
The binding signal was 9.39 upbm affinity estimate (log intensity, higher = more binding, comparable within an allelic series).

And the binding signal [7]?
Its binding signal is 8.38 upbm affinity estimate (log intensity, higher = more binding, comparable within an allelic series).

What about the binding signal [8] of the same sequence?
Its binding signal is 9.45 upbm affinity estimate (log intensity, higher = more binding, comparable within an allelic series).

And the binding signal [9]?
Its binding signal is 9.5 upbm affinity estimate (log intensity, higher = more binding, comparable within an allelic series).

What about the binding signal [10] of the same sequence?
Its binding signal is 8.3 upbm affinity estimate (log intensity, higher = more binding, comparable within an allelic series).

And the binding signal [11]?
Its binding signal is 9.37 upbm affinity estimate (log intensity, higher = more binding, comparable within an allelic series).

And the binding signal [12]?
The binding signal was 8.44 upbm affinity estimate (log intensity, higher = more binding, comparable within an allelic series).

Which binding signal [1] does the source give for AGATTAGG here?
Its binding signal is 12.7 upbm affinity estimate (log intensity, higher = more binding, comparable within an allelic series).

And the binding signal [4]?
The binding signal was 12.3 upbm affinity estimate (log intensity, higher = more binding, comparable within an allelic series).

And the binding signal [3]?
The binding signal was 12.2 upbm affinity estimate (log intensity, higher = more binding, comparable within an allelic series).

How did the binding signal [1] turn out when ACTGCTGG was run?
Its binding signal is 8.37 upbm affinity estimate (log intensity, higher = more binding, comparable within an allelic series).

What about the binding signal [2] of the same sequence?
Its binding signal is 8.49 upbm affinity estimate (log intensity, higher = more binding, comparable within an allelic series).

What about the binding signal [3] of the same sequence?
The binding signal was 8.37 upbm affinity estimate (log intensity, higher = more binding, comparable within an allelic series).

What does the source list for GCCAATCC?
binding signal [1]: 10.4 upbm affinity estimate (log intensity, higher = more binding, comparable within an allelic series); binding signal [2]: 10.3 upbm affinity estimate (log intensity, higher = more binding, comparable within an allelic series); binding signal [3]: 10.1 upbm affinity estimate (log intensity, higher = more binding, comparable within an allelic series)

CACCGCGG was tested. Which binding signal [6] did it give?
Its binding signal is 9.48 upbm affinity estimate (log intensity, higher = more binding, comparable within an allelic series).

What about the binding signal [13] of the same sequence?
The binding signal was 8.21 upbm affinity estimate (log intensity, higher = more binding, comparable within an allelic series).

What about the binding signal [7] of the same sequence?
The binding signal was 8.56 upbm affinity estimate (log intensity, higher = more binding, comparable within an allelic series).

What about the binding signal [14] of the same sequence?
The binding signal was 8.03 upbm affinity estimate (log intensity, higher = more binding, comparable within an allelic series).

And the binding signal [8]?
The binding signal was 9.5 upbm affinity estimate (log intensity, higher = more binding, comparable within an allelic series).

What about the binding signal [15] of the same sequence?
The binding signal was 8.12 upbm affinity estimate (log intensity, higher = more binding, comparable within an allelic series).

And the binding signal [9]?
The binding signal was 9.48 upbm affinity estimate (log intensity, higher = more binding, comparable within an allelic series).

And the binding signal [10]?
Its binding signal is 8.55 upbm affinity estimate (log intensity, higher = more binding, comparable within an allelic series).

And the binding signal [11]?
The binding signal was 9.54 upbm affinity estimate (log intensity, higher = more binding, comparable within an allelic series).

What about the binding signal [12] of the same sequence?
The binding signal was 8.55 upbm affinity estimate (log intensity, higher = more binding, comparable within an allelic series).

With CTTAAGCC as the sequence, how does the binding signal [1] read?
Its binding signal is 12.7 upbm affinity estimate (log intensity, higher = more binding, comparable within an allelic series).

What about the binding signal [3] of the same sequence?
The binding signal was 11.9 upbm affinity estimate (log intensity, higher = more binding, comparable within an allelic series).

How did the binding signal [6] turn out when CAGTCCCG was run?
The binding signal was 9.58 upbm affinity estimate (log intensity, higher = more binding, comparable within an allelic series).

And the binding signal [16]?
Its binding signal is 9.96 upbm affinity estimate (log intensity, higher = more binding, comparable within an allelic series).

What about the binding signal [8] of the same sequence?
Its binding signal is 9.49 upbm affinity estimate (log intensity, higher = more binding, comparable within an allelic series).

And the binding signal [9]?
Its binding signal is 9.67 upbm affinity estimate (log intensity, higher = more binding, comparable within an allelic series).

And the binding signal [17]?
Its binding signal is 9.95 upbm affinity estimate (log intensity, higher = more binding, comparable within an allelic series).

And the binding signal [18]?
Its binding signal is 9.91 upbm affinity estimate (log intensity, higher = more binding, comparable within an allelic series).

And the binding signal [11]?
Its binding signal is 9.57 upbm affinity estimate (log intensity, higher = more binding, comparable within an allelic series).

What about the binding signal [19] of the same sequence?
The binding signal was 10 upbm affinity estimate (log intensity, higher = more binding, comparable within an allelic series).

How did the binding signal [1] turn out when CACCAGTC was run?
Its binding signal is 8.16 upbm affinity estimate (log intensity, higher = more binding, comparable within an allelic series).

And the binding signal [2]?
Its binding signal is 8.23 upbm affinity estimate (log intensity, higher = more binding, comparable within an allelic series).

And the binding signal [3]?
Its binding signal is 8.2 upbm affinity estimate (log intensity, higher = more binding, comparable within an allelic series).

With GTAATCCA as the sequence, how does the binding signal [1] read?
The binding signal was 12.9 upbm affinity estimate (log intensity, higher = more binding, comparable within an allelic series).

What about the binding signal [4] of the same sequence?
The binding signal was 12.9 upbm affinity estimate (log intensity, higher = more binding, comparable within an allelic series).

What about the binding signal [3] of the same sequence?
Its binding signal is 12.7 upbm affinity estimate (log intensity, higher = more binding, comparable within an allelic series).
